From PubChem BioAssay (NCI) come the findings set out here.

Common to all, as to experiment: NCI-60 one-dose screen, 48 h (100 = growth as untreated, 0 = no growth, -100 = all killed)
One assay relates to SR leukemia. Particulars: 10 µM unless noted.
A further assay concerns RPMI-8226 leukemia. Particulars: 10 µM unless noted.
The subject of the next assay is OVCAR-8 ovarian. The note with it: 10 µM unless noted.
A further assay concerns OVCAR-5 ovarian. Particulars: 10 µM unless noted.
For a further assay, the system named is OVCAR-4 ovarian. Particulars: 10 µM unless noted.
Another assay relates to SK-OV-3 ovarian. The note with it: 10 µM unless noted.
A further assay relates to OVCAR-3 ovarian. Particulars: 10 µM unless noted.
In another assay the test system is NCI/ADR-RES ovarian. Particulars: 10 µM unless noted.
The next assay relates to T-47D breast. Particulars: 10 µM unless noted.
For the next assay, the system named is BT-549 breast. Particulars: 10 µM unless noted.
The subject of another assay is MDA-MB-435 melanoma. Particulars: 10 µM unless noted.
For another assay, the system named is SW-620 colon. The note with it: 10 µM unless noted.
A further assay concerns MCF7 breast. The note with it: 10 µM unless noted.
For a further assay, the system named is HCT-116 colon. Particulars: 10 µM unless noted.
Another assay deals with HCC-2998 colon. The note with it: 10 µM.
Another assay deals with KM12 colon. The note with it: 10 µM unless noted.
Another assay concerns IGROV1 ovarian. The note with it: 10 µM unless noted.
The next assay concerns HS 578T breast. Particulars: 10 µM.

SMILES strings stand for the structures. This is part of a sample that, as a whole, favours compounds with a hit. Of some 83,000 tested, about 20% had one in any assay.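 The test compound was applied at a single concentration to cells in 96-well plates for 48 hours, and percent growth was recorded.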 A number with no mark means an inactive call. The source made the active and inactive calls. Rule for the calls: active = growth percent below 10; inactive = the rest.

In the case of `CN1CC[C@H](c2c(O)cc(O)c3c(=O)cc(-c4ccccc4Cl)oc23)[C@H](O)C1`, the growth in the assay with SR leukemia is -0.341% (active); in the assay with RPMI-8226 leukemia, 6.39% (active); with OVCAR-8 ovarian, 7.4% (active); with OVCAR-5 ovarian, 8.36% (active); in the assay with OVCAR-4 ovarian, 1.82% (active); in the assay on SK-OV-3 ovarian it was 10.2%. Besides, the growth in the assay with OVCAR-3 ovarian is 17.4%; in the assay on NCI/ADR-RES ovarian, 2.07% (active); in the assay on T-47D breast it was 0.506% (active); with BT-549 breast it was -8.28% (active); in the assay with MDA-MB-435 melanoma, -73.3% (active); with SW-620 colon, 0.889% (active). For the same molecule, the growth in the assay with MCF7 breast is 4.72% (active); in the assay on HCT-116 colon, 4.7% (active); in the assay on HCC-2998 colon it was -21.1% (active); in the assay with KM12 colon, 3.91% (active).
With `CO[C@@H](C(=O)N1Cc2[nH]nc(NC(=O)c3ccc(N4CCN(C)CC4)cc3)c2C1)c1ccccc1`, the growth was -1.07% (active) with SR leukemia; 44% with RPMI-8226 leukemia; 5.58% (active) in the assay on OVCAR-8 ovarian; 4.9% (active) in the assay with OVCAR-5 ovarian; 9.35% (active) with OVCAR-4 ovarian; 7.44% (active) in the assay on SK-OV-3 ovarian. For the same molecule, the growth in the assay on IGROV1 ovarian was -16.1% (active); in the assay on OVCAR-3 ovarian, 40.6%; with NCI/ADR-RES ovarian, 81.7%; with T-47D breast, -16.3% (active); with MDA-MB-435 melanoma it was 19.5%; in the assay with SW-620 colon, 21.5%. For the same molecule, the growth was -35.7% (active) with HCT-116 colon, 26.4% in the assay on HCC-2998 colon and -28.7% (active) in the assay with KM12 colon.
For the molecule `NC1(c2ccc(-c3nc4ccn5c(=O)[nH]nc5c4cc3-c3ccccc3)cc2)CCC1`, the growth in the assay on SR leukemia was -23.4% (active); in the assay on RPMI-8226 leukemia, 24.7%; with OVCAR-8 ovarian, 51.9%; in the assay on OVCAR-5 ovarian it was 60.5%; in the assay on OVCAR-4 ovarian, 63.2%; in the assay with SK-OV-3 ovarian, 3.19% (active). The growth with OVCAR-3 ovarian is 39.7%; in the assay with NCI/ADR-RES ovarian, 56.8%; in the assay with T-47D breast, -70.4% (active); in the assay with BT-549 breast, 17%; in the assay with MDA-MB-435 melanoma, 27%; in the assay with SW-620 colon, 55%. In addition, the growth in the assay with MCF7 breast is 12.2%; in the assay on HCT-116 colon it was 23.3%; with HCC-2998 colon, 33.6%; in the assay on KM12 colon, 26.9%.
In the case of `Cc1ccsc1C(NC(=O)c1ccccc1)c1cc(Cl)c2cccnc2c1O` (configuration not stated), the growth was 13.2% with SR leukemia; 13.8% in the assay on RPMI-8226 leukemia; 8.81% (active) in the assay with OVCAR-8 ovarian; 46.9% in the assay on OVCAR-5 ovarian; 32% with OVCAR-4 ovarian; 16% with SK-OV-3 ovarian. The growth with OVCAR-3 ovarian was 18.8%; in the assay on HS 578T breast it was 31.5%; with NCI/ADR-RES ovarian it was 7.05% (active); with T-47D breast, 24.1%; in the assay with BT-549 breast it was 35.4%; in the assay with MDA-MB-435 melanoma, 30.5%. The growth with SW-620 colon was 18.8%; in the assay on MCF7 breast it was 21.8%; with HCT-116 colon, 13.7%; in the assay on HCC-2998 colon it was 45%; in the assay on KM12 colon, 22%.
Consider `C/C=C/C=N/NC(=S)Nc1ccccc1`, for which the growth in the assay with SR leukemia is 83.4%; in the assay on RPMI-8226 leukemia, 104%; in the assay on OVCAR-8 ovarian, 96.5%; with OVCAR-5 ovarian, 82.2%; in the assay on OVCAR-4 ovarian, 94.1%; in the assay with SK-OV-3 ovarian, 94.2%. For the same molecule, the growth in the assay on IGROV1 ovarian is 93.6%; with OVCAR-3 ovarian, 117%; with NCI/ADR-RES ovarian it was 99%; in the assay with T-47D breast, 111%; in the assay on MDA-MB-435 melanoma it was 109%; with SW-620 colon it was 121%. In addition, the growth was 97.9% in the assay with HCT-116 colon and 104% in the assay with HCC-2998 colon.
As to `CCc1cc2c(cc1N1CCC(N3CCOCC3)CC1)C(C)(C)c1[nH]c3cc(C#N)ccc3c1C2=O`, the growth was -3.84% (active) with SR leukemia; 15.7% with RPMI-8226 leukemia; -11.3% (active) with OVCAR-8 ovarian; -8.72% (active) in the assay with OVCAR-5 ovarian; -50.9% (active) in the assay on OVCAR-4 ovarian; -22.5% (active) in the assay on SK-OV-3 ovarian. Also, the growth with OVCAR-3 ovarian was 4.44% (active); in the assay on NCI/ADR-RES ovarian, -1.18% (active); with T-47D breast, -26.7% (active); in the assay on BT-549 breast, -19.3% (active); in the assay with MDA-MB-435 melanoma, 5.08% (active); with SW-620 colon, 2.54% (active). Also, the growth in the assay with MCF7 breast was 13.8%; with HCT-116 colon, -7.97% (active).
For the molecule `COC(=O)[C@]12CC[C@@H](C)[C@H](C)[C@@H]1C1=CC[C@@H]3[C@@]4(C)C(C=O)=C[C@@](C)(COS(C)(=O)=O)C4=CC[C@@]3(C)[C@]1(C)CC2`, the growth in the assay on SR leukemia is -15.6% (active); in the assay with RPMI-8226 leukemia it was -4.75% (active); in the assay with OVCAR-8 ovarian it was -12% (active); with OVCAR-5 ovarian it was -35.9% (active); in the assay on OVCAR-4 ovarian it was -61.1% (active); in the assay with SK-OV-3 ovarian it was 17.1%. In addition, the growth is -85.7% (active) with OVCAR-3 ovarian; -24.1% (active) with HS 578T breast; -25.4% (active) with NCI/ADR-RES ovarian; -10.6% (active) in the assay on T-47D breast; -43.5% (active) in the assay on BT-549 breast; -73.8% (active) with MDA-MB-435 melanoma. Also, the growth in the assay on SW-620 colon was -85.2% (active); with MCF7 breast, -16.8% (active); in the assay on HCT-116 colon, -81.2% (active); in the assay with HCC-2998 colon, -83.5% (active); in the assay with KM12 colon, -73% (active).
On to `COC(=O)[C@H](C)NC(=O)[C@@H](OC)[C@@H]1Cc2cc3cc(OC4CC(OC5CC(O)C(O)C(C)O5)C(O)C(C)O4)c(C)c(O)c3c(O)c2C(=O)[C@H]1OC1CC(OC2CC(OC3CC(C)(O)C(O)C(C)O3)C(O)C(C)O2)C(O)C(C)O1` (some centres not stated), for which the growth with SR leukemia was 7.81% (active); in the assay with RPMI-8226 leukemia, -5.91% (active); with OVCAR-8 ovarian it was 9.19% (active); in the assay on OVCAR-5 ovarian, 13.5%; in the assay on OVCAR-4 ovarian it was 0.165% (active); in the assay with SK-OV-3 ovarian, 22.6%. Also, the growth in the assay with OVCAR-3 ovarian was 5.02% (active); with HS 578T breast, -7.37% (active); in the assay on NCI/ADR-RES ovarian, 75.4%; in the assay with T-47D breast, 2.98% (active); in the assay on BT-549 breast, -32.5% (active); with MDA-MB-435 melanoma, -39.3% (active). For the same molecule, the values for the growth in the assay with SW-620 colon, in the assay on HCT-116 colon and in the assay on KM12 colon were 10.2%, 4.37% (active) and 5.08% (active), respectively.
In the case of `O=C(NO)c1ccc(Cn2c(=O)n(-c3ccccc3F)c(=O)c3ccccc32)cc1`, the growth was 1.63% (active) in the assay on SR leukemia; 13.3% in the assay on RPMI-8226 leukemia; -39.3% (active) in the assay on OVCAR-8 ovarian; 27.8% in the assay with OVCAR-5 ovarian; 18.2% in the assay on OVCAR-4 ovarian; 9.04% (active) in the assay with SK-OV-3 ovarian. Besides, the growth in the assay with OVCAR-3 ovarian is -17.8% (active); with HS 578T breast it was 46.6%; in the assay on NCI/ADR-RES ovarian it was 41.6%; in the assay with T-47D breast, 8.62% (active); in the assay with BT-549 breast, 21.3%; in the assay with MDA-MB-435 melanoma, -78.7% (active). For the same molecule, the growth in the assay with SW-620 colon is 0.226% (active); with MCF7 breast it was 20.8%; in the assay on HCT-116 colon, -3.7% (active); in the assay with HCC-2998 colon, -32.9% (active); in the assay on KM12 colon, -40.7% (active).
In the case of `CCCCCc1ccc(C)cc1OC(=O)CCl`, the growth with SR leukemia is 109%; in the assay with RPMI-8226 leukemia, 98.5%; in the assay on OVCAR-8 ovarian, 89.1%; in the assay with OVCAR-5 ovarian, 101%; with OVCAR-4 ovarian it was 109%; in the assay with SK-OV-3 ovarian it was 107%. In addition, the growth is 122% in the assay with OVCAR-3 ovarian; 116% in the assay with HS 578T breast; 111% with NCI/ADR-RES ovarian; 102% in the assay on T-47D breast; 117% in the assay on MDA-MB-435 melanoma; 103% in the assay with SW-620 colon. In addition, the growth was 98% with MCF7 breast, 109% in the assay on HCT-116 colon, 109% in the assay on HCC-2998 colon and 106% with KM12 colon.
